# According to PubChem BioAssay (Tox21):
# Records with an inconclusive call do not appear. Active and inactive are the calls of the source. How the calls were made is not given here.
# Assay: qHTS assay to identify small molecule antagonists of the estrogen related receptor signaling pathway with the pleiotropic PPARgamma coactivator (PGC) from Tox21 10K library (AID 1224841); further: actives are mostly falling curves and most rising ones were filed inactive; nearly all actives have a fitted effect of over 50% in size
# Details: PGC/ERR reporter cell line, ONE-Glo luciferase, 18 h; series mostly up to 92.4 µM; activity, negative = inhibition: at the top concentration
# From the text: U.S. Tox21 Program National Center for Advancing Translational Sciences [NCATS] NIH Chemical Genomics Center [NCGC] U.S. Environmental Protection Agency [EPA] National Institutes of Environmental Health Sciences [NIEHS] National Toxicology Program [NTP] U.S. Food and Drug Administration [FDA] Tox21 Assay Overview: Estrogen related receptors (ERRs), the first orphan nuclear receptors discovered, play an important role in the control of cellular energy metabolism. ERRs are required for high-energy production in response to the environmental challenges. The pleiotropic PPARgamma coactivator (PGC) is a major partner of ERR and a key regulator in energy homeostasis. Together they have been implicated in the etiology of metabolic disorders such as Type 2 diabetes and metabolic syndrome. ERR-alpha was also identified as an adverse marker for breast cancer progression; ERR-alpha-positive tumors have a poor prognosis. To screen and to identify environmental compounds that perturb the ERR and PGC/ERR signaling pathways could provide valuable information for potential therapeutic or preventive measures in the treatment of metabolic disease. For identifying PGC/ERR antagonists, PGC/ERR cell line (provided by NTP) has been used to screen Tox21 10K library.
# Tox21 Assay Protocol Summary: The PGC/ERR cells were dispensed at 2,000 cells/5 ul/well in 1536-well white plates using a Multidrop dispenser. After the assay plates were incubated at a 37 C/5% CO2 incubator for 6 hours, 23 nL of compounds dissolved in DMSO, positive and negative controls or DMSO only was transferred to the assay plate by a pin tool. The plates were incubated at 37 C for 18 hours. 4 ul/well of One-Glo reagent was added into the assay plates using a Flying Reagent Dispenser. After 30-minute incubation at room temperature, the luminescence intensity in the plates was measured using a ViewLux plate reader.
# On the % scale 0 is the no-effect control and ±100 the full control effect.
row,SMILES,"activity, negative = inhibition"
1,CNCc1ccccc1,-0.936% [at 42.5 µM] (inactive)
2,C1CCN2C[C@@H]3C[C@@H](CN4CCCC[C@@H]34)[C@H]2C1,2.54% [at 42.5 µM] (inactive)
3,CC(C)CCC(=O)CCC(C)C,0.331% (inactive)
4,C[C@H](CCC(=O)NCC(=O)O)[C@H]1CC[C@H]2[C@@H]3[C@H](O)C[C@@H]4C[C@H](O)CC[C@]4(C)[C@H]3C[C@H](O)[C@]12C,-9.62% (inactive)
5,O=C(O)CCNC(=O)c1ccccc1,0.556% [at 42.5 µM] (inactive)
6,CCNC(=O)NCCCOc1cccc(CN2CCCCC2)c1,-5.53% [at 42.5 µM] (inactive)
7,CC(=O)Nc1ncc([N+](=O)[O-])s1,19.2% [at 42.5 µM] (inactive)
8,CC(=O)/C=C/c1ccco1,0.391% (inactive)
9,C=C(C)C(=O)OC,10.3% (inactive)
10,CN=C(NC#N)NCCSCc1csc(N=C(N)N)n1,15.6% [at 42.5 µM] (inactive)
11,O=C(COCCOCCOCC(=O)Nc1c(I)cc(I)c(C(=O)O)c1I)Nc1c(I)cc(I)c(C(=O)O)c1I,-17.3% [at 42.5 µM] (inactive)
12,O=c1[nH]c(=O)c2ccccc2o1,1.16% [at 42.5 µM] (inactive)
13,CCCCCCCCCOCC1CO1 (stereo not given),-1.27% (inactive)
14,CN(C)CCOCCN(C)CCO,-8.48% (inactive)
15,CC(C)C(=O)c1ccccc1,-13.1% (inactive)
16,C=CCOC(=O)c1ccc(C(=O)OCC=C)c(C(=O)OCC=C)c1,-2.67% (inactive)
17,CC(=O)OC[C@H]1O[C@@H](OC(C)=O)[C@H](OC(C)=O)[C@@H]1OC(C)=O,10.8% [at 42.5 µM] (inactive)
18,CC(=O)c1ccc2c(c1)CCCC2,14.1% (inactive)
19,CCN(CCO)c1cccc(C)c1,-19.7% (inactive)
20,CC(=O)c1ccc(OCC(=O)N2CCCCC2)cc1,35.5% [at 42.5 µM] (inactive)

row,SMILES,"activity, negative = inhibition"
1,CCCCCCCCCCCCCCCC(=O)NCCO,-2.5% [at 42.5 µM] (inactive)
2,C[C@@H]1C[C@H]2[C@@H]3C[C@H](F)C4=CC(=O)C=C[C@]4(C)[C@@]3(F)[C@@H](O)C[C@]2(C)[C@@]1(O)C(=O)CO,16.1% [at 42.5 µM] (inactive)
3,Cc1ccccc1C,9.92% (inactive)
4,CN[C@@H]1[C@@H](O)[C@@H](O[C@@H]2[C@H](O)[C@H](O[C@H]3OC(CN)=CC[C@H]3N)[C@@H](N)C[C@H]2N)OCC1(C)O (stereo not given in full),-0.142% [at 42.5 µM] (inactive)
5,C[CH2][Ge]([Cl])([CH2]C)[CH2]C,22.1% (inactive)
6,CCCCCN(CCCOC)C(=O)C(CCC(=O)O)NC(=O)c1ccc(Cl)c(Cl)c1 (stereo not given),-1.03% [at 42.5 µM] (inactive)
7,CC(C)COC(=O)/C=C/c1ccccc1,13.4% (inactive)
8,Cc1ncc([N+](=O)[O-])n1CC(O)CCl (stereo not given),7.61% [at 42.5 µM] (inactive)
9,O=CO,4.47% [at 8.39 µM] (inactive)
10,Cn1c(=O)c2c(ncn2CC2OCCO2)n(C)c1=O,-4.91% [at 42.5 µM] (inactive)
11,CCCCCCCCOC(C)=O,-0.0426% (inactive)
12,CCCCC(C)C(=O)O (stereo not given),10.6% (inactive)
13,CC(C)(C)NCCO,1.86% (inactive)
14,Cc1cccc(Nc2ccncc2S(=O)(=O)NC(=O)NC(C)C)c1,17.4% [at 42.5 µM] (inactive)
15,CCC1COC(=O)O1 (stereo not given),12.6% (inactive)
16,NS(=O)(=O)c1ccccc1OC(F)(F)F,6.55% (inactive)
17,CCCCOC(=O)C(=O)OCCCC,7.97% (inactive)
18,CC1CCC(C(C)(C)S)C(=O)C1 (stereo not given),-2.48% (inactive)
19,CCC(C)(C)C1CCC(=O)CC1,9.63% (inactive)
20,CCc1nccnc1C,25.1% (inactive)
